From PubChem BioAssay
This is a sample that favours compounds with a hit; in the whole collection about 4.1% have one here.
LMP1 NFkB inh – Epstein-Barr LMP1 NF-kappaB reporter inhibition; LMP1-induced NF-kappaB luciferase reporter cells, luminescence; inhibition, % at 12.5 µM; 350,000 tested, 0.69% active; AID 504558; in the data active = inhibition above about 41%; inconclusive = no clear call, values can overlap the other calls;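 note: 0% = neutral control wells and 100% = reference inhibitor control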
Shn3 3UTR inh – inhibitors of Schnurri-3 3'UTR reporter in osteoblasts; Clone20 osteoblast Shn3 3'UTR firefly luciferase, 24 h; 360,000 tested, 0.52% active; inhibition, % at 12.5 µM;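 active = mean inhibition of at least 75% with every replicate also reaching 75%; inconclusive = mean inhibition at least 75% but some replicate below; inactive = mean inhibition below 75%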;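 note: 0% = median of neutral control wells and 100% = pilot-screen positive control compound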
TWEAK-Fn14 inh – inhibitors of TWEAK-Fn14 interaction signaling; TWEAK-stimulated Fn14 reporter cells, luciferase luminescence, 8 h; inhibition, % at 10 µM; 360,000 tested, 2% active; AID 1159606; in the data active = inhibition above about 50%
Peg3 prom inh – inhibitors of Peg3 promoter | HeLa PEG-Prom luciferase reporter, luminescence, overnight | inhibition, % at 20 µM | 360,000 tested, 1.7% active | AID 588405;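 active = inhibition of at least 50% at 20 µM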
TROY signal inh – inhibitors of TROY-dependent NF-kB signaling; Q293 LMP1-TROYcd NF-kB luciferase reporter, 4 h; inhibition, % at 10 µM; 360,000 tested, 0.98% active;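 active = compounds whose plate-normalised and pattern-corrected inhibition of the luciferase reporter signal at the single screening dose is 50% or more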
TRPM1 prom inh – reduces MITF-dependent TRPM1 promoter luciferase signal. SK-MEL-5 TRPM1 promoter luciferase, 24 h. inhibition, % at 12.5 µM. 330,000 tested, 0.83% active. AID 488899;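 active = mean inhibition across replicates of 60% or more, whatever share of single replicates reaches that level; inconclusive = some that reach 60%, reason not given; inactive = mean inhibition across replicates below 60%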
Active calls of the source: *; ? = inconclusive; / = no result given.

SMILES	LMP1 NFkB inh	Shn3 3UTR inh	TWEAK-Fn14 inh	Peg3 prom inh	TROY signal inh	TRPM1 prom inh
COc1cc(NC(=O)CCC(=O)c2cccs2)cc(OC)c1	1	6	0	-20	-23	-12
N#CCCn1cc(C(=O)Nc2ccccn2)c(-c2ccccc2)n1	69*	7	-10	14	-6	0
Cc1nn(-c2ccccc2)c(C)c1/C=N/n1c(-c2ccncc2)n[nH]c1=S	4	13	-29	22	1	-23
C/C(=N\NC(=O)c1cc(C2CC2)nc2ccccc12)c1ccc(C)s1	-3	2	-12	20	-9	6
O=[N+]([O-])c1ccc2ncnc(N3CCN(Cc4ccc5c(c4)OCO5)CC3)c2c1	42*	85	78*	12	46	5
O=C(N/N=C/c1c[nH]c2ccccc12)c1[nH]c2ccc(Br)cc2c1-c1ccccc1	7	-45	43	20	36	?
CCOc1cccc(/C=N/NC(=S)Nc2ccccc2[N+](=O)[O-])c1O	35	24	100*	4	90*	58
CN(C)S(=O)(=O)c1ccc(C(=O)Nc2nc(-c3cc4ccccc4o3)cs2)cc1	2	62	-16	-29	51*	15
Cc1ccc(C(=O)Oc2cc(N)n(S(=O)(=O)c3ccc(F)cc3)n2)cc1	-2	6	79*	10	44	7
Cc1nnc2n(Cc3ccccc3)c(=O)c3c4c(sc3n12)COC(C)(C)C4	1	-15	-6	8	10	3
Cc1cc(C)c(S(=O)(=O)Nc2nnc(C)s2)c(C)c1	3	3	0	5	23	4
O=C(NNC(=O)C1CCN(C(=O)Nc2ccccc2)CC1)c1ccc([N+](=O)[O-])cc1	-6	6	11	6	0	-2
COCC(C)n1c(C)cc(C(=O)COC(=O)c2c(NC(C)=O)sc(C)c2C)c1C (stereo unspecified)	14	37	15	2	65*	1
O=C(C[C@H]1C[C@H](C(=O)N2CCCCC2)[C@@]2(CCc3ccccc3)c3[nH]c4ccc(Cl)cc4c3CCN2C1=O)NCc1cccc(C(F)(F)F)c1	14	65	53*	5	16	38
CCCC(=O)Nc1c2c(nn1-c1ccc([N+](=O)[O-])cc1)CS(=O)(=O)C2	8	-2	0	3	-4	5
CCOc1ccc2nc(NC3=NC(c4ccc(OC)cc4)CC(=O)N3)nc(C)c2c1 (stereo unspecified)	-8	49	-37	62*	-10	?
O=C(Nc1cccc(-c2cn3ccccc3n2)c1)c1cc2ccccc2oc1=O	-97	-27	37	73*	-35	49
O=C(NCCc1nc(-c2ccccc2)no1)c1ccco1	0	9	-10	-12	-14	-5
CCNc1nc(NCC)nc(N(C#N)C(C)C)n1	5	9	76*	-3	-7	-3
CN(CC(=O)Nc1cccc(F)c1)C(=O)c1cc(S(=O)(=O)N2CCN(c3ccccc3)CC2)ccc1Cl	12	43	7	34	10	26
Cc1cccc(C)c1OCc1nnc(SCC(=O)Nc2ccc(N3CCOCC3)cc2)o1	-4	1	7	2	4	-11
Cc1ccc(OCC(=O)N(Cc2ccccc2)C(C)C)c([N+](=O)[O-])n1	13	10	2	0	-3	14
Cc1cnc(C)c(Nc2nc(C(N)Cc3ccc(C(F)(F)F)cc3)cs2)n1 (stereo unspecified)	/	48	-13	108*	0	/
Cc1ccc(N2C(=O)CC(NNc3nc4ccccc4s3)C2=O)cc1 (stereo unspecified)	-6	-4	-3	0	0	3
Fc1ccc(C2CCNCC2COc2ccc3c(c2)OCO3)cc1 (stereo unspecified)	-9	9	15	61*	-4	-9
SMILES	LMP1 NFkB inh	Shn3 3UTR inh	TWEAK-Fn14 inh	Peg3 prom inh	TROY signal inh	TRPM1 prom inh
O=C(CC1C[C@H](C(=O)N2CCCCC2)[C@@]2(CCc3ccccc3)c3[nH]c4ccccc4c3CCN2C1=O)NCCc1ccccn1 (stereo partly specified)	69*	10	19	8	7	19
O=C(Cc1ccccc1)NNc1ccc2ccccc2c1	-19	-18	32	0	51*	8
Cc1nn(C(=O)CN2C(=O)c3ccccc3C2=O)c(C)c1Br	5	1	95*	13	/	13
COc1ccc(C(=O)NC(Cn2ccnc2)C(C)(C)C)cc1OC1CCN(C(C)C)CC1 (stereo unspecified)	-1	7	8	5	13	1
CN1CCN(Cc2c(C(=O)N/N=C/c3cccc(Br)c3)nnn2-c2nonc2N)CC1	0	-1	3	41	11	77*
CN(C(=O)C=Cc1ccco1)c1ccccc1	-10	-6	8	-18	-3	1
O=C1C=CC(=O)N1c1ccc2c(c1)C(NC(=O)C(F)(F)F)c1ccccc1-2 (stereo unspecified)	-5	71	16	102*	-1	86*
Cc1c(CCC(=O)N2CCC(C(=O)O)(c3ccccc3)CC2)c(=O)oc2cc3oc4c(c3cc12)CCCC4	8	23	87*	-61	5	54
Nc1nc2nc(-c3ccccc3)cc(C(F)(F)F)c2s1	0	-6	-6	2	-7	6
O=C(N/N=C/c1coc2ccccc2c1=O)c1ccccc1Br	3	5	58*	-2	21	-13
Cc1ccc(C)c(NC(=O)CN(C)C(=O)c2cccc(S(=O)(=O)N3CCN(Cc4ccccc4)CC3)c2)c1	15	87*	20	21	12	11
O=C(NCC(c1ccco1)N1CCCCC1)c1cnc(Cl)c(Cl)c1 (stereo unspecified)	5	-9	1	2	3	/
O=C1OC(/C(=C\Nc2ccc(F)cc2F)[N+](=O)[O-])c2ccccc21 (stereo unspecified)	38	-7	51*	18	0	0
Cc1ccc(S(=O)(=O)N(C)c2ccc(OCC(=O)Nc3nc4c(ccc5ccccc54)s3)cc2)cc1	8	34	-7	-53	6	-5
Cc1ccnc(NC(=O)Nc2ccc(Br)cc2Cl)c1	48*	-45	43	-187	37	-14
COc1cc(NC(=O)C(C)(C)C)c(C(=O)OCC(=O)Nc2cc(C)on2)cc1OC	-7	-3	-14	9	-7	/
c1ccc(-c2csc(Nc3ccc4c(c3)OCCO4)n2)cc1	-100	-14	45	-205	58*	-22
Cc1cc(C(=O)COC(=O)c2n[nH]c3ccccc23)c(C)n1CC1CCCO1 (stereo unspecified)	14	26	82*	-73	60*	-15
CCOc1ccc(-n2c(C)c(C(=O)O)c3cc(OC)ccc32)cc1	2	1	40	-4	-15	-12
CCOC(=O)Nc1ccc2nc(Sc3ccc(Cl)cc3)sc2c1	0	26	9	15	82*	9
C=C(CN(C)C)C(=O)c1ccc(OC2OC(COC(C)=O)C(OC(C)=O)C(OC(C)=O)C2OC(C)=O)cc1 (stereo unspecified)	-6	98*	15	100*	16	115*
Cc1cccc(C)c1C(O)c1ncc(-c2ccc(Cl)cc2)[nH]1 (stereo unspecified)	/	25	4	6	10	/
